From PubChem BioAssay (NCI)
This is part of a sample that, as a whole, favours compounds with a hit. Of some 83,000 tested, about 20% had one in any assay.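 Each cell line was grown in a 96-well plate and treated with one concentration of compound for 48 hours. Values below 10 were considered active.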 Calls of active or inactive are those of the source.

Assays:
Assay in all cases: NCI-60 one-dose screen, 48 h (100 = growth as untreated, 0 = no growth, -100 = all killed)
Details in all cases: 10 µM unless noted
SR leukemia = tested on: SR leukemia
RPMI-8226 leukemia = tested on: RPMI-8226 leukemia
OVCAR-8 ovarian = tested on: OVCAR-8 ovarian
OVCAR-5 ovarian = tested on: OVCAR-5 ovarian
OVCAR-4 ovarian = tested on: OVCAR-4 ovarian
SK-OV-3 ovarian = tested on: SK-OV-3 ovarian
IGROV1 ovarian = tested on: IGROV1 ovarian
OVCAR-3 ovarian = tested on: OVCAR-3 ovarian
HS 578T breast = tested on: HS 578T breast
NCI/ADR-RES ovarian = tested on: NCI/ADR-RES ovarian
T-47D breast = tested on: T-47D breast
BT-549 breast = tested on: BT-549 breast
MDA-MB-435 melanoma = tested on: MDA-MB-435 melanoma
SW-620 colon = tested on: SW-620 colon
MCF7 breast = tested on: MCF7 breast
HCT-116 colon = tested on: HCT-116 colon
HCC-2998 colon = tested on: HCC-2998 colon
KM12 colon = tested on: KM12 colon

Measured: growth

CC(C)NS(=O)(=O)/N=C1\NC(=O)NC1=C(Cl)Cl
inactive: SR leukemia 19.7% | RPMI-8226 leukemia 91.1% | OVCAR-8 ovarian 96.2% | OVCAR-5 ovarian 115% | OVCAR-4 ovarian 106% | SK-OV-3 ovarian 102% | IGROV1 ovarian 97.1% | OVCAR-3 ovarian 98.5% | HS 578T breast 97.9% | NCI/ADR-RES ovarian 98.5% | T-47D breast 79.7% | BT-549 breast 104% | MDA-MB-435 melanoma 94.3% | SW-620 colon 103% | MCF7 breast 82.7% | HCT-116 colon 102% | HCC-2998 colon 110% | KM12 colon 85.4%

CS(=O)/C(C#N)=C\C=C\c1cccc(Cl)c1 (centres undefined)
active: SR leukemia 6.39% | RPMI-8226 leukemia 2.54% | NCI/ADR-RES ovarian -44.1% | BT-549 breast 9.95% | MDA-MB-435 melanoma 5.01% | HCT-116 colon -28.1% | HCC-2998 colon -31.1%
inactive: OVCAR-8 ovarian 26.3% | OVCAR-5 ovarian 34.1% | OVCAR-4 ovarian 34.7% | SK-OV-3 ovarian 43.7% | IGROV1 ovarian 23.4% | OVCAR-3 ovarian 10.6% | HS 578T breast 43.2% | T-47D breast 16.5% | SW-620 colon 14.9% | MCF7 breast 12.9% | KM12 colon 12.5%

CCOC(=O)c1c(C)nc2ccccc2c1/C=C/c1ccc(F)cc1
inactive: SR leukemia 56.3% | RPMI-8226 leukemia 48.7% | OVCAR-8 ovarian 70.4% | OVCAR-5 ovarian 93.1% | OVCAR-4 ovarian 64.2% | SK-OV-3 ovarian 87.6% | IGROV1 ovarian 66.6% | OVCAR-3 ovarian 80.8% | HS 578T breast 96.3% | NCI/ADR-RES ovarian 41.2% | T-47D breast 23.4% | BT-549 breast 73.6% | MDA-MB-435 melanoma 78.7% | SW-620 colon 85.5% | MCF7 breast 23.3% | HCT-116 colon 56.2% | HCC-2998 colon 81.1% | KM12 colon 72.5%
